The text below walks through data of PubChem BioAssay AID651800 (The Scripps Research Institute Molecular Screening Center, 2012).

About 1,300 (0.36%) of roughly 360,000 compounds were called active. Only a selection was taken, and actives are over-represented in it overall. Values without a mark were called inactive. Rule as the data show it: active = inhibition above about 19%; inactive = the rest.

This test relates to T-cell receptor (TCR). Description: small molecules blocking TCR binding to CD3 – biochemical, fluorescence, TAMRA-labeled TCR probe, primary screen (AID 651800).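 Also: recombinant mutant TCR 2C K166C tagged with TAMRA read by polarization; 0% = receptor in buffer alone and 100% = receptor with positive control.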 The following applies: at 9.4 µM, active compounds read high.
The term inhibition denotes the relative decrease from the control value, in per cent. Consider `CCOC(=O)C1CSCCS(=O)(=O)N1Cc1ccc(Cl)cc1` (stereo unspecified), for which the inhibition is -6.78%.
Turning to `CCOC(=O)/C=C/c1ccccc1O`, the inhibition was 0.35%.
The result for `C=CCN1C(=O)N(Cc2ccccc2)c2ccccc2S1(=O)=O` reads -2.76%; that for `Cc1cc(OCCCC(=O)Nc2cc(S(=O)(=O)N3CCOCC3)ccc2N2CCOCC2)ccc1Cl`, 0.46%; that for `CC(C)CNc1cccc2c1S(=O)(=O)N[C@H](C)CO2`, 0.56%.
The result for `COC(=O)c1ccc(-c2c(-c3ccccc3)ncc3cc(OC)c(OC)cc23)cc1` reads -0.95%; that for `O=S(=O)(O)c1cc2onnc2c2ccccc12`, 28.6% (active); that for `COc1cc(OC)cc(-c2c(-c3cccs3)c3cc(-c4ccc(OC)nc4)ccc3n2C)c1`, -3.68%.
`Cc1cccc(NS(=O)(=O)c2cccc(C(=O)NNC(=O)c3ccccc3O)c2)c1`: the inhibition is 16.2%.
In the case of `Cc1cc(C)c(NC(=O)CN2C(=O)NC(Cc3ccccc3)C2=O)c(C)c1` (stereo unspecified), the inhibition was -1.72%.
With `COC(=O)c1c(-c2ccc(OC)cc2)c2c(c3c4cc(OC)ccc4n(S(=O)(=O)c4ccc(F)cc4)c13)C(=O)N(C)C2`, the inhibition was -4.92%.
As for `C/C=C/C=C/C(=O)O`, the inhibition is 27.1% (active).
Take `COC(=O)Nc1nc2ccc(C(=O)C3CC3)cc2[nH]1`: the inhibition is 2.68%.
For `CCOC(=O)Cn1c2c(n(-c3ccc(F)cc3)c1=O)C=C(c1ccccc1)[C@@H](C)C(C(=O)N(C)C1CCCCC1)=C2`, the inhibition was 5.23%.
The result for `Cc1ncc(CO)c(/C=N/NC(=O)c2cccc(S(=O)(=O)N3CCCC3)c2)c1O` reads 27.1% (active); that for `O=C(NS(=O)(=O)c1cccs1)[C@H]1O[C@@H](n2ccc(=O)[nH]c2=O)[C@H](O)[C@@H]1O`, -0.49%; that for `Cc1cc2nc3c(=O)[nH]c(=O)nc-3n(C[C@H](O)[C@H](O)[C@H](O)CO)c2cc1C`, 19.9% (active).
In the case of `Cc1ccc(NC(=O)N2c3ccccc3SC2c2ccco2)c(C)c1` (stereo unspecified), the inhibition is 1.82%.
The result for `COC(=O)[C@H](CC(C)C)NS(=O)(=O)c1c(F)cccc1F` reads -1.84%.
In the case of `CNC(=S)NNC(=O)c1cccn(Cc2ccccc2)c1=O`, the inhibition is 45.4% (active).
The result for `Nc1nc2c(ncn2[C@@H]2O[C@H](C(=O)N[C@@H](Cc3ccccc3)C(=O)NCc3ccccc3)[C@@H](O)[C@H]2O)c(=O)[nH]1` reads -1.96%; that for `COc1cccc(NC(=O)N(C)C[C@@H]2OCc3cn(nn3)CCCC(=O)N([C@@H](C)CO)C[C@H]2C)c1`, -4.37%; that for `C=CCn1c(=O)c(C(=O)NCc2ccc3c(c2)OCO3)c(O)c2ccccc21`, 4.79%.
Turning to `CCCCCCCCN1C(=O)[C@@H](CC(=O)NCc2ccccc2)C[C@@]2(C(=O)OC)C1=C[C@H](C(C)(C)C)O[C@@H]2C`, the inhibition is -4.58%.
As for `CCOc1ccc(N/C(N)=N/c2nc(C)c(C)c(=O)[nH]2)cc1`, the inhibition was 4.59%.
Turning to `NS(=O)(=O)c1ccc(NC(=O)COC(=O)c2c3c(nc4ccccc24)/C(=C\c2ccc4c(c2)OCO4)CCC3)cc1`, the inhibition is 50.3% (active).
